# Rows were chosen to be rich in hits. Some 2.8% of all compounds tested hit in one or more screens of this group.
# Pol kappa inh-1 = inhibitors of human DNA polymerase kappa; Potency, µM (series often up to 107 µM), for inactives: at the top dose activity, negative = inhibition, hits mostly inhibitors; 400,000 tested, 0.53% active; purified Pol kappa, fluorescent DNA synthesis assay, 10 min; note: potency is the fitted concentration of half-maximal effect; % is set by controls: 0 for no effect and ±100 for the full control effect
#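 Activity was followed as the change in fluorescence between reads at 0 and 10 min after starting the reaction with 50 nM substrate. Beforehand, 10 nM polymerase had been preincubated with compound for 15 min at room temperature.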
# WRN helicase inh = inhibitors of human WRN helicase; Potency, µM (series often up to 114 µM), for the others: at the top dose activity change, negative = inhibition, most hits filed as inhibitors; AID 651768; Q14191; 360,000 tested, 0.46% active; WRN helicase unwinding, fluorescent forked duplex, kinetic; note: potency is the fitted concentration of half-maximal effect; % is set by controls: 0 for no effect and ±100 for the full control effect; nearly all actives have a fitted effect of over 55% in size
#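 Fluorescence dequenching readout, ex 525 nm/em 598 nm, kinetic mode: forked duplex DNA (100 nM final) with adjacent fluorophore and quencher unwound by WRN (20 nM final) with 2 mM ATP. Compound preincubation 15 min, room temperature.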
# Pol beta inh = blocks human DNA polymerase beta activity; Pol beta primer extension/strand displacement, fluorescence kinetic; Potency, µM (doses to about 114 µM), for the others: top-dose activity change, negative = inhibition, usual class: inhibitors; P06746; 340,000 tested, 1.3% active; note: potency is the fitted concentration of half-maximal effect; % is set by controls: 0 for no effect and ±100 for the full control effect
#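 10 nM enzyme + cpd, 15 min RT; start with substrate 50 nM final; read 0 min and after 10 min RT. Corrected, normalized data; 4-parameter Hill curve fit.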
# POLI inh = DNA polymerase iota (human) inhibition; Q9UNA4; AID 588590; Potency, µM (highest dose often 115 µM), inactives show at the top dose activity, negative = inhibition, most hits filed as inhibitors; 390,000 tested, 1% active; Pol iota fluorescent replication assay, 10 min; note: potency is the fitted concentration of half-maximal effect
#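 Fluorescent replication assay read twice, at 0 min and 10 min after adding 50 nM (final) substrate. Enzyme (10 nM) and compounds were first incubated 15 min at room temperature; enzyme-free buffer wells were negative controls.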
# PI5P4Ka inh = PI5P4K alpha (human) kinase inhibition. P48426. AID 652105. 330,000 tested, 1.2% active. max response, %. PI5P4Kalpha enzyme, ADP-Glo luminescence, 60 min; active compounds read low; active = max response of -50% or lower; inconclusive = between -30% and -50%; inactive = -30% or higher; note: value at the top dose of about 77 µM; % is set by controls: 0 for no effect and ±100 for the full control effect
#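 Human PI5P4Kalpha with substrate in 0.038 M HEPES pH 7.4, 0.28 mM EGTA, 0.1% CHAPS, 5% DMSO; reaction started with 5 microM ATP (final), 60 min at room temperature. ADP formed read by ADP-Glo luminescence.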
# Pol eta inh-1 = blocks human DNA polymerase eta activity; 390,000 tested, 1.2% active; recombinant Pol eta, fluorescent DNA replication assay; Potency, µM (doses to about 114 µM), without a hit: top-dose activity change, negative = inhibition, most hits filed as inhibitors; note: potency is the fitted concentration of half-maximal effect; % is set by controls: 0 for no effect and ±100 for the full control effect
# Target sequence (Q9Y253 whole entry, looked up): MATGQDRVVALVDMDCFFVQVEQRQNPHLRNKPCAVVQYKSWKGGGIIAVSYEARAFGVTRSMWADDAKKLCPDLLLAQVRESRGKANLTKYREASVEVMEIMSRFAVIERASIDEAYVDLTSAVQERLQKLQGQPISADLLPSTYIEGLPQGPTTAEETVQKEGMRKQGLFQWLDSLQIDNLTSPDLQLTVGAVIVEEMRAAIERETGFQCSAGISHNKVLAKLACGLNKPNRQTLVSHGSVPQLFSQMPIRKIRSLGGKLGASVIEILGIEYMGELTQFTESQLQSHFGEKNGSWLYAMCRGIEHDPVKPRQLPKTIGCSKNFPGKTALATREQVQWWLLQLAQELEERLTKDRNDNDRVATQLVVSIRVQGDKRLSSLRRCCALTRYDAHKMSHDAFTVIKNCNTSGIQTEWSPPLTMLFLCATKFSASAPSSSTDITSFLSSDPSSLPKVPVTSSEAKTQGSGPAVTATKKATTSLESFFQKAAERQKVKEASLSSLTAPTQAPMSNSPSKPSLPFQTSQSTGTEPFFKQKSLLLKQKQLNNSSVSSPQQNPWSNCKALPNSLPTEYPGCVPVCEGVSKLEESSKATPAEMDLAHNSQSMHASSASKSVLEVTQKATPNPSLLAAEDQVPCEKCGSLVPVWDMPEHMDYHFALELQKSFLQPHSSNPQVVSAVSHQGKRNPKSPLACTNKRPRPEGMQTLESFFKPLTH
#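 Pol eta at 10 nM preincubated with compounds 15 min at room temperature; reaction started with fluorescent substrate (50 nM final) and read kinetically at 0 and 10 min.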
# Pol kappa inh-2 = confirmation of human DNA polymerase kappa inhibitors; shares compounds with Pol eta inh-1; purified Pol-kappa, fluorescent strand-displacement substrate; Potency, µM, most hits filed as inhibitors; 920 tested, 76% active; AID 720501; note: potency is the fitted concentration of half-maximal effect
# Pol eta inh-2 = Pol eta (human) inhibition, cherry-pick confirmation. shares compounds with Pol eta inh-1. Pol eta primer extension, TAMRA/BHQ fluorescence, 10 min. Potency, µM, most hits filed as inhibitors. 2,600 tested, 64% active. AID 720502; note: potency is the fitted concentration of half-maximal effect
# Numbers without * were called inactive; ? = inconclusive; . = no result given; ! = not confirmed by another sample; [ ] = another dose, or the depositor's remark. Unless noted, calls come from the whole dose curve; as a rule, active = well fitted curve in the direction sought with a large enough effect; inconclusive = small, poorly fitted or top-dose-only effect, or another doubt; inactive = no such curve, though single readings can be large; an effect the other way counts as inactive or inconclusive.
SMILES,Pol kappa inh-1,WRN helicase inh,Pol beta inh,POLI inh,PI5P4Ka inh,Pol eta inh-1,Pol eta inh-2,others
C[C@@H](C(=O)Nc1nc(-c2ccccn2)cs1)N1C(=O)C2CCCCC2C1=O (stereo partly drawn),-15%,?,13µM*,7.1µM*,-56*,13µM*,?,
COC(=O)c1ccc(Cl)cc1NC(=O)N1CCC(CN2CCC(C)CC2)CC1,-1%,.,11%,-17%,.,4%,.,
CC1=CC2(C)C(C3C(C)=CC2(C)C(=O)C3(C)O)C(C)(O)C1=O (stereo not drawn),12%,5%,.,30%,-4,-21%,.,
Cc1ccc2nc(-c3ccc(O)c(O)c3)cn2c1,?,-5%[11.6 µM],4µM*,50µM*,-19,22µM*,?,
COc1ccccc1OCCn1c(CCNC(=O)C2CCCCC2)nc2ccccc21,-3%,.,.,32%,.,.,.,
CCOc1cccc(C2C=C(c3ccc4c(c3)OCO4)NC(c3ccccc3Cl)N2)c1O (stereo not drawn),-9%,.,.,-17%,.,.,.,
Cc1cccc(-n2c3nc(=O)[nH]c(=O)c-3cc3cc([N+](=O)[O-])ccc32)c1,-11%,-35%,29%,?,11,20µM*,48*,
Cc1cc2nc(-c3ccc(SCc4ccc(C(=O)O)cc4)nc3)[nH]c2cc1C,-18%,?,22µM*,?,-64*,28µM*,38*,
COc1ccc(OC)c(CNC(=O)C(C)n2nc(C)c3c(C)n(-c4ccccc4)nc3c2=O)c1 (stereo not drawn),10%,-2%,13%,40%,0,-9%,.,
CCOc1cc(/C=C2\CCCC(C(=O)C(F)(F)F)=C2O)ccc1O,0%,-33%,50µM*,8%,3,?,.,Pol kappa inh-2=75*
O=C(N/N=C/c1cc(Cl)cc([N+](=O)[O-])c1O)C1CC1,6%,1%,?,?,-26,3%,.,
COc1ccccc1NC(=O)Nc1ccc(Cl)c(S(=O)(=O)Nc2ccccc2OC)c1,-13%,-9%,2%,145%,1,-9%,.,
Cc1cc(C)cc(OCCSc2nc(-c3ccc(C(C)(C)C)cc3)nc3cc(=O)[nH]n23)c1,-18%,.,22µM*,-17%,.,?,85*,
Oc1c(Br)cc(Br)c(/C=N/n2c(-c3ccccc3)n[nH]c2=S)c1Br,?,?,?,28µM*,-86*,35µM*,?,Pol kappa inh-2=?
CC(C)Sc1ncc(Cl)c(C(=O)N(Cc2ccc(N(C)C)cc2)C2CCS(=O)(=O)C2)n1 (stereo not drawn),-22%,.,?,?,.,79µM*,?,Pol kappa inh-2=?
Cc1noc(NS(=O)(=O)c2ccc(NC(=O)c3ccc(Br)cc3)cc2)c1C,?,.,0%,-7%,.,.,.,Pol kappa inh-2=8.4*
Cc1c(C(=O)O)cccc1-c1ccc(C=O)o1,?,-19%[57.1 µM],28µM*,?,-6,5µM*,85*,
Cc1ccc(NC(=O)CN2CCN(C)CC2)cc1Br,-10%,6%,30%,23%,-1,-3%,.,
O=C(NC(Cc1ccccc1)C(=O)O)/C(=C/c1ccco1)NC(=O)c1cccc(Br)c1 (stereo not drawn),?,-17%,?,?,-14,20µM*,54*,Pol kappa inh-2=19*
CCOC(=O)C1CCCN(C(=O)c2ccc(-c3ccccc3)cc2)CC1 (stereo not drawn),.,-5%,.,.,3,.,.,
O=C(O)c1cccc(-c2ccc(/C=N/NC(=O)C3COc4ccccc4O3)o2)c1 (stereo not drawn),?,?,20µM*,?,-4,28µM*,60*,
CC1=NN(c2ccccc2)C(=O)/C1=C/c1ccc(-c2ccc(C)c(C(=O)O)c2)o1,-15%,?,.,?,-18,25µM*,?,
Cc1ccc(NC(=O)c2ccccc2O)cc1,4%,3%,6%,-6%,2,-15%,.,
CCOC(=O)CC(NC(=O)CCc1c(C)nc2cc(-c3ccccc3)nn2c1C)c1ccc(C)cc1 (stereo not drawn),-12%,.,22%,74%,.,-19%,.,
Cc1cccc(C)c1NC(=O)Cn1cc(S(=O)(=O)Cc2ccc(F)cc2)c2ccccc21,?,.,28µM*,?,.,?,?,Pol kappa inh-2=?
SMILES,Pol kappa inh-1,WRN helicase inh,Pol beta inh,POLI inh,PI5P4Ka inh,Pol eta inh-1,Pol eta inh-2,others
COc1ccc2c(c1)O/C(=C\c1ccco1)C2=O,-26%,-17%,?,22%,-14,-7%,.,
CC1=C(C(=O)O)N2C(=O)[C@@H](NC(=O)[C@H](N)c3ccc(O)cc3)[C@H]2SC1,-11%,0%,.,5%,0,4%,.,
Cc1ccc(-n2c(SCC(=O)NCc3ccco3)nnc2-c2cccnc2)cc1,-10%,7%,-4%,-1%,-2,-13%,.,
CCOC(=O)/C=C(\C)Sc1cc(=O)oc2ccccc12,-10%,-6%,33%,19%,-2,1%,.,
O=[N+]([O-])c1ccc(O/N=[N+](\[O-])N2CCCC2)c([N+](=O)[O-])c1,-18%,.,.,?,.,.,.,
C#CCN1C=C(C(=O)OCC)C(C)N(Cc2ccccc2I)S1(=O)=O (stereo not drawn),-1%,-8%,.,9%,5,-23%,.,
CCCN1CNc2c(c(=O)[nH]c(=S)n2CCc2cccc(C)c2)C1,-6%,.,.,36%,.,.,.,
Cc1cc(OCCCSc2nc(-c3ccc(C(C)(C)C)cc3)nc3cc(=O)[nH]n23)ccc1Cl,?,.,40µM*,?,.,79µM*,?,
CCN(CC)c1ccc(NC(=O)CSc2ccsc2[N+](=O)[O-])c(C)c1,?,?,25µM*,?,?,45µM*,?,Pol kappa inh-2=60*
Cc1cnc(C(=O)NCC(=O)Nc2ccccc2Br)cn1,?,-4%[11.6 µM],.,18µM*,-26,32µM*,?,Pol kappa inh-2=?
COc1ccc(OC)c(NC(=O)c2c(NCc3cccs3)sc3c2CCCC3)c1,-17%[60.1 µM],.,-13%,?,.,-18%,.,
Cc1ccc(Cl)cc1N1CCN(C(=O)CN2C(=O)COc3ccc(S(=O)(=O)N4CCC(C)CC4)cc32)CC1,-10%,.,20%,27%,.,-8%,.,
COc1ccc(C2=Nn3c(nnc3-c3ccccc3OC)SC2)cc1OCC1CC1,40µM*,.,.,-16%,.,-9%,.,Pol kappa inh-2=0.67*
O=C(/C=C/c1ccc(F)cc1)c1cc(Br)ccc1O,5%,-29%,8%,59%,5,-19%,.,
COC(=O)C[C@H]1c2cc(C(F)(F)F)ccc2S(=O)(=O)N1C(C)C,11%,.,.,35%,.,.,.,
COc1ccccc1OCCSc1nc2ccccc2n1CCC(=O)O,-1%,7%,-8%,18%,1,-5%,.,

# High-throughput results: PubChem BioAssay, National Center for Advancing Translational Sciences (NCATS)
